Some test systems named below: SR leukemia; RPMI-8226 leukemia; OVCAR-8 ovarian; OVCAR-5 ovarian; OVCAR-4 ovarian; SK-OV-3 ovarian; IGROV1 ovarian; OVCAR-3 ovarian; HS 578T breast; NCI/ADR-RES ovarian; T-47D breast; BT-549 breast; MDA-MB-435 melanoma; SW-620 colon; MCF7 breast; HCT-116 colon; HCC-2998 colon; KM12 colon.
Assay in all cases: NCI-60 one-dose screen, 48 h (100 = growth as untreated, 0 = no growth, -100 = all killed)
Conditions in all cases: 10 µM unless noted

This is part of a sample that, as a whole, favours compounds with a hit. Of some 83,000 tested, about 20% had one in any assay.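 Method: cells in 96-well plates; compound added at one concentration; 48 h incubation; percent growth measured; values under 10 scored active.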 Unmarked numbers belong to inactive results. Calls of active or inactive are those of the source.

In the case of `Cc1ccc(N=Nc2c(N)nn(-c3ccccc3)c2N)cc1`, the growth in the experiment with SR leukemia is -16.6% (active); with RPMI-8226 leukemia, -1.12% (active); with OVCAR-8 ovarian, 41.6%; in the experiment with OVCAR-5 ovarian, 55.3%; in the experiment on OVCAR-4 ovarian, 75%; in the experiment with SK-OV-3 ovarian it was 37.2%. Besides, the growth with IGROV1 ovarian is 48.3%; in the experiment with OVCAR-3 ovarian, 0.588% (active); in the experiment with HS 578T breast, 36.1%; with NCI/ADR-RES ovarian it was -5.12% (active); in the experiment on T-47D breast, 21.5%; with BT-549 breast, -3.98% (active). The growth is -52.1% (active) in the experiment on MDA-MB-435 melanoma; 23.2% in the experiment with SW-620 colon; 7.61% (active) in the experiment with MCF7 breast; 15.6% in the experiment with HCT-116 colon; 46.1% with HCC-2998 colon; 27.6% in the experiment with KM12 colon.

On to `NC(=S)N/N=C/c1cn(-c2ccccc2)nc1-c1cc2ccccc2oc1=O`, for which the growth was 12.2% in the experiment with SR leukemia; 33.4% in the experiment with RPMI-8226 leukemia; 64.5% in the experiment on OVCAR-8 ovarian; 88.1% with OVCAR-5 ovarian; 79.2% in the experiment on OVCAR-4 ovarian; 83.2% in the experiment on SK-OV-3 ovarian. The growth with IGROV1 ovarian was 46.7%; in the experiment on OVCAR-3 ovarian, 34.4%; in the experiment with HS 578T breast, 64.4%; in the experiment on NCI/ADR-RES ovarian, 48.6%; with T-47D breast it was 47.8%; in the experiment with BT-549 breast, 42.5%. Besides, the growth in the experiment on MDA-MB-435 melanoma was -47.5% (active); in the experiment with SW-620 colon, 22.7%; in the experiment with MCF7 breast, 33.3%; with HCT-116 colon it was 27.2%; with HCC-2998 colon, 88.4%; with KM12 colon, 30.9%.

As for `Nc1c(C(=O)Nc2ccncc2)sc2nc3c(cc12)CCCCC3`, the growth in the experiment on SR leukemia is 43.6%; in the experiment on RPMI-8226 leukemia, 47.2%; with OVCAR-8 ovarian, 65.2%; in the experiment on OVCAR-5 ovarian, 83.4%; in the experiment with OVCAR-4 ovarian, 55.8%; in the experiment with SK-OV-3 ovarian, 75.8%. Moreover, the growth in the experiment on IGROV1 ovarian is 98.9%; in the experiment on OVCAR-3 ovarian, 88.9%; in the experiment on HS 578T breast, 85.1%; in the experiment on NCI/ADR-RES ovarian it was 75.5%; with T-47D breast it was 25.7%; with BT-549 breast it was 50.4%. Also, the growth in the experiment on MDA-MB-435 melanoma is 67%; in the experiment on SW-620 colon it was 105%; in the experiment on MCF7 breast, 58.5%; in the experiment with HCT-116 colon it was 66.4%; with HCC-2998 colon it was 85.3%; in the experiment on KM12 colon, 75.6%.

Take `Cc1ccc(C)n1/C=C/n1c(C)ccc1C`: the growth in the experiment on SR leukemia was 122%; in the experiment with RPMI-8226 leukemia, 78.6%; with OVCAR-8 ovarian, 99.3%; in the experiment on OVCAR-5 ovarian, 101%; in the experiment on OVCAR-4 ovarian, 98.4%; with SK-OV-3 ovarian it was 100%. Further, the growth with IGROV1 ovarian is 16.2%; in the experiment on OVCAR-3 ovarian it was 146%; in the experiment on HS 578T breast it was 113%; in the experiment with NCI/ADR-RES ovarian, 92.4%; in the experiment on T-47D breast, 90.5%; in the experiment on BT-549 breast, 91%. For the same compound, the growth in the experiment with MDA-MB-435 melanoma was 91.9%; in the experiment on SW-620 colon, 110%; in the experiment with MCF7 breast, 106%; in the experiment on HCT-116 colon, 104%; in the experiment with HCC-2998 colon, 95%; in the experiment on KM12 colon it was 109%.

Regarding `O=C(O)CCCc1cnc2c3sccc3nc(SCc3c(Cl)cccc3Cl)n12`, the growth in the experiment with SR leukemia was 23.9%; in the experiment with RPMI-8226 leukemia it was 51.6%; in the experiment on OVCAR-8 ovarian, 63.7%; in the experiment on OVCAR-5 ovarian it was 80.5%; in the experiment on OVCAR-4 ovarian, 59.7%; in the experiment on SK-OV-3 ovarian it was 36.5%. Moreover, the growth in the experiment with IGROV1 ovarian was 54.1%; in the experiment on OVCAR-3 ovarian it was 7.34% (active); in the experiment on HS 578T breast, 39.5%; in the experiment on NCI/ADR-RES ovarian, 45.7%; in the experiment with T-47D breast, 24.9%; with BT-549 breast it was 44.8%. For the same compound, the growth with MDA-MB-435 melanoma was 6.44% (active); in the experiment with SW-620 colon it was 27.3%; in the experiment with MCF7 breast, 26.5%; in the experiment with HCT-116 colon it was 21.7%; in the experiment with HCC-2998 colon it was 81.1%; in the experiment with KM12 colon, 21.7%.

For `COC(=O)C1=C(C(=O)Nc2cccnc2)C2OC1(C(Cc1ccccc1)Oc1ccccc1)C1OC21` (centres undefined), the growth with SR leukemia was -23.7% (active); with RPMI-8226 leukemia, -11.8% (active); in the experiment with OVCAR-8 ovarian, 86.4%; in the experiment with OVCAR-5 ovarian, 79.7%; in the experiment with OVCAR-4 ovarian it was 75%; in the experiment with SK-OV-3 ovarian, 98.3%. Moreover, the growth was 77.7% in the experiment on IGROV1 ovarian; -53.5% (active) with OVCAR-3 ovarian; 101% in the experiment with HS 578T breast; 103% in the experiment on NCI/ADR-RES ovarian; -46.7% (active) with T-47D breast; 61.5% in the experiment on BT-549 breast. In addition, the growth in the experiment on MDA-MB-435 melanoma is 77.8%; with SW-620 colon, -64.9% (active); in the experiment with MCF7 breast, 24.9%; with HCT-116 colon, -46.3% (active); in the experiment on HCC-2998 colon, 105%; in the experiment on KM12 colon it was 96.8%.

On to `O=C1/C(=C/c2ccccc2)CN(C(=O)c2cccnc2)C/C1=C\c1ccccc1`, for which the growth is 4.69% (active) in the experiment on SR leukemia; -19.6% (active) with RPMI-8226 leukemia; 12.4% in the experiment with OVCAR-8 ovarian; 10.8% with OVCAR-5 ovarian; 43.8% in the experiment with OVCAR-4 ovarian; 40.2% in the experiment with SK-OV-3 ovarian. Further, the growth in the experiment with IGROV1 ovarian was 2.89% (active); with OVCAR-3 ovarian it was -16.2% (active); in the experiment with HS 578T breast, 21.4%; with NCI/ADR-RES ovarian it was 18.7%; with T-47D breast it was 9% (active); in the experiment on BT-549 breast it was -53.3% (active). Also, the growth in the experiment on MDA-MB-435 melanoma was -27.7% (active); in the experiment on SW-620 colon, -54.4% (active); in the experiment with MCF7 breast it was 0.394% (active); with HCT-116 colon it was -87.6% (active); in the experiment on HCC-2998 colon, -83.5% (active); in the experiment on KM12 colon, -40.1% (active).

Consider `C=C(C)[C@@H]1CC[C@]2(CO)CC[C@]3(C)[C@H](CC[C@@H]4[C@@]5(C)CCC(NCCc6ccc(O)cc6)C(C)(C)[C@@H]5CC[C@]43C)[C@@H]12` (some centres undefined), for which the growth in the experiment with SR leukemia is -46.8% (active); with RPMI-8226 leukemia, -53.5% (active); in the experiment with OVCAR-8 ovarian, -79.4% (active); in the experiment with OVCAR-5 ovarian, -72.4% (active); in the experiment on OVCAR-4 ovarian it was -89.3% (active); in the experiment on SK-OV-3 ovarian, 75.8%. Further, the growth with IGROV1 ovarian is -85.5% (active); in the experiment on OVCAR-3 ovarian it was -95% (active); with HS 578T breast, -54.5% (active); in the experiment on NCI/ADR-RES ovarian it was -71% (active); in the experiment with T-47D breast it was -66.3% (active); in the experiment with BT-549 breast, 33.9%. Besides, the growth is -92.4% (active) in the experiment on MDA-MB-435 melanoma; -80% (active) in the experiment on SW-620 colon; -77.9% (active) in the experiment on MCF7 breast; -89.9% (active) in the experiment with HCT-116 colon; -90.1% (active) in the experiment on HCC-2998 colon; -84% (active) in the experiment on KM12 colon.

Values taken from PubChem BioAssay (NCI).
